Inconclusive results are not listed. Active and inactive are the calls of the source. The call rests on the fitted dose curve; in most records, active means well fitted curve in the direction sought with a large enough effect; inconclusive means small, poorly fitted or top-dose-only effect, or another doubt; inactive means no such curve, though single readings can be large; an effect the other way counts as inactive or inconclusive.
Key:
[1] = tested on: MCC-13; assay: qHTS assay to identify novel small-molecules to repurpose for Merkel cell carcinoma treatment (AID 1296009); conditions: MCC and control cell lines, CellTiter-Glo viability, 72 h; series mostly up to 46 µM; further: nearly all actives have a fitted effect of over 60% in size
Procedure, shortened: (§1)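 Cells were treated for 72 hr at 37 degree celsius with compounds in 8- or 11-point dose response. Viability was read by CellTiter-Glo luminescence, normalized to no-cell (cytotoxicity) and DMSO controls.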

[2] = tested on: MCC-26; assay: as above; conditions: MCC and control cell lines, CellTiter-Glo viability, 72 h; series mostly up to 46 µM
Procedure, shortened: as §1

[3] = tested on: MKL-1; assay: as above; conditions: MCC and control cell lines, CellTiter-Glo viability, 72 h; series mostly up to 46 µM
Procedure, shortened: as §1

[4] = tested on: MKL-2; assay: as above; conditions: MCC and control cell lines, CellTiter-Glo viability, 72 h; series mostly up to 46 µM
Procedure, shortened: as §1

[5] = tested on: UISO; assay: as above; conditions: MCC and control cell lines, CellTiter-Glo viability, 72 h; series mostly up to 46 µM
Procedure, shortened: as §1

[6] = tested on: WaGa; assay: as above; conditions: MCC and control cell lines, CellTiter-Glo viability, 72 h; series mostly up to 46 µM
Procedure, shortened: as §1

[7] = tested on: C33A; assay: Primary qHTS to identify gynecologic anti-cancer compounds using libraries of approved drugs and bioactive compounds (AID 1345084); conditions: Gynecologic cancer cell panel viability, ATPlite luminescence, 48 h; series mostly up to 57.5 µM; further: nearly all actives have a fitted effect of over 55% in size
Procedure, shortened: (§2)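 Measured: luminescence after ATPlite addition (15 min, RT). Exposure: 48 h, 37 C, 5% CO2.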

[8] = tested on: CAOV3; assay: as above; conditions: Gynecologic cancer cell panel viability, ATPlite luminescence, 48 h; series mostly up to 57.5 µM
Procedure, shortened: as §2

[9] = tested on: CASKI; assay: as above; conditions: Gynecologic cancer cell panel viability, ATPlite luminescence, 48 h; series mostly up to 57.5 µM
Procedure, shortened: as §2

[10] = tested on: Es-2; assay: as above; conditions: Gynecologic cancer cell panel viability, ATPlite luminescence, 48 h; series mostly up to 57.5 µM
Procedure, shortened: as §2

[11] = tested on: HeLa; assay: as above; conditions: Gynecologic cancer cell panel viability, ATPlite luminescence, 48 h; series mostly up to 57.5 µM
Procedure, shortened: as §2

[12] = tested on: Hek293T; assay: as above; conditions: Gynecologic cancer cell panel viability, ATPlite luminescence, 48 h, control line for the selectivity index; series mostly up to 57.5 µM
Procedure, shortened: as §2

[13] = tested on: JEG-3; assay: as above; conditions: Gynecologic cancer cell panel viability, ATPlite luminescence, 48 h; series mostly up to 57.5 µM
Procedure, shortened: as §2

[14] = tested on: OV90; assay: as above; conditions: Gynecologic cancer cell panel viability, ATPlite luminescence, 48 h; series mostly up to 57.5 µM
Procedure, shortened: as §2

[15] = tested on: PA-1; assay: as above; conditions: Gynecologic cancer cell panel viability, ATPlite luminescence, 48 h; series mostly up to 57.5 µM
Procedure, shortened: as §2

[16] = tested on: Tov-21-G; assay: as above; conditions: Gynecologic cancer cell panel viability, ATPlite luminescence, 48 h; series mostly up to 57.5 µM
Procedure, shortened: as §2

[17] = tested on: SKOV3; assay: as above; conditions: Gynecologic cancer cell panel viability, ATPlite luminescence, 48 h; series mostly up to 57.5 µM
Procedure, shortened: as §2

Measured: Potency

COc1cc(NS(=O)(=O)c2ccc(N)cc2)ncn1
not listed: [17]
inactive: all other assays above

O=C(O)CCC(=O)Nc1ccc(S(=O)(=O)Nc2nccs2)cc1
inactive: all assays above

OC1C(O)C(O)C(O)C(O)C1O (configuration not stated)
inactive: all assays above

Nc1ccc(S(=O)(=O)NCc2ccccc2)cc1
not listed: [17]
inactive: all other assays above

COc1ccc2c(c1)c1c3n2CCN(C)C3=NCC1
inactive: all assays above

CCCCNC(=O)NS(=O)(=O)c1ccc(N)cc1
not listed: [17]
inactive: all other assays above

CCCCCCCC/C=C\CCCCCCCCN
inactive: all assays above

CC(C(=O)O)c1cccc(Oc2ccccc2)c1 (configuration not stated)
inactive: all assays above

CCCCCCCCCCCCCCCC(=O)O
inactive: all assays above

CCCCN1C[C@H](O)[C@@H](O)[C@H](O)[C@H]1CO
inactive: all assays above

CCCCC(CC)COC(=O)c1ccc(N(C)C)cc1 (configuration not stated)
inactive: all assays above

COc1ccc(S(=O)(=O)N2c3ccc(Cl)cc3[C@@](O)(c3ccccc3Cl)[C@H]2C(=O)N2CCC[C@@H]2C(N)=O)cc1OC
inactive: all assays above

O=C(O)Cc1csc(-c2ccc(Cl)cc2)n1
not listed: [17]
inactive: all other assays above

CC(=O)O[C@]1(C(C)=O)CC[C@H]2[C@@H]3C=C(C)C4=CC(=O)CC[C@]4(C)[C@H]3CC[C@@]21C
not listed: [17]
inactive: all other assays above

COc1cc(C(=O)NCc2ccc(OCCN(C)C)cc2)cc(OC)c1OC
inactive: all assays above

CCCc1ncc(C[n+]2ccccc2C)c(N)n1
inactive: all assays above
